Here are results for 18 compounds from PubChem BioAssay (NCATS).

Molecules are shown by their SMILES. Inconclusive results are not listed.

The test can be described thus: qHTS Assay for Lipid Storage Modulators (AID 1519). The settings on record: Drosophila S3 cells, BODIPY lipid droplet/cell ratio, laser cytometry; measured here: cell count channel max response; cells loaded with oleic acid. The method, boiled down: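 Cells seeded at 5,000 per well were treated with compounds over a concentration series and loaded with oleic acid (400 uM, as added). Lipid droplet fluorescence (488 nm excitation, 500-530 nm channel) was read by laser-scanning cytometry and normalized to 20 uM Triacsin C.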
As for `CN(C)Cc1ccccc1-c1cc(N(C)Cc2ccco2)ncn1`, the max response amounted to 19.9%. With `c1cncc(-c2cncnc2NC2CCNCC2)c1`, the max response is 15.6%. `Cn1cc(-c2nc3cnc(Oc4ccccc4)nc3n(C)c2=O)c2ccccc21`: the max response amounted to 14.6%. Next, `CN(C)c1ncc2nc(-c3ccccc3)c(=O)n(-c3ccccc3)c2n1`: 22.5%. Take `CN1CCN(c2ncc3nc(-c4cc(F)cc(F)c4)c(=O)n(C4CC4)c3n2)CC1`: the max response was determined as 12.3%. As for `O=c1c(-c2ccc(F)cc2)nc2cnc(N3CCNCC3)nc2n1Cc1ccc(F)cc1`, the max response came to 7.95%. Next, `O=c1c(-c2cc(F)cc(F)c2)nc2cncnc2n1-c1ccccc1`: 22.2%; `CN(Cc1ccco1)c1ncncc1-c1ccccc1Cl`: 14.4%; `O=c1cnc2cnc(N3CCOCC3)nc2n1CCc1ccccc1`: 1.44%.

Regarding `CN1CCN(c2ncncc2-c2ccc(C(=O)N(C)C)cc2)CC1`, the max response turned out to be 12.3%.

Regarding `CC(=O)NCCNc1ncncc1-c1ccccc1C`, the max response came out at 17.2%. As for `COCCn1c(=O)cnc2cnc(Oc3ccccc3)nc21`, the max response is 12%. As for `COCCn1c(=O)c(-c2ccc(Cl)cc2)nc2cnc(Oc3cccc(Cl)c3)nc21`, the figure is 19.3%; as for `COc1ccc(CNc2ccnc(-c3ccc4c(c3)OCO4)n2)c(OC)c1`, 13.5%; as for `COc1ncc2nc(-c3cc(F)cc(F)c3)c(=O)n(C)c2n1`, 24.3%. Turning to `COc1cccc(Nc2ncc3nc(-c4ccccc4)c(=O)n(Cc4cccs4)c3n2)c1`, the max response was found to be 20.3%. Turning to `COc1ccc(-c2nc3cnc(N4CCN(C)CC4)nc3n(Cc3ccc(F)cc3)c2=O)cc1`, the max response stood at 11.6%. As for `COCCn1c(=O)c(-c2cc(F)cc(F)c2)nc2cnc(N3CCOCC3)nc21`, the figure is 22.1%.
